An excerpt weighted towards active compounds, which were near 1.2% of everything screened.
GLA inh pH 4.5: qHTS Assay for Inhibitors of Human alpha-Galactosidase at pH 4.5 | Alpha-galactosidase A (Homo sapiens), P06280 | purified enzyme, 4-MU-alpha-Gal fluorescence, pH 4.5 | activity change, negative = inhibition, % at 105 µM | 230,000 tested, under 10 active;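 note: 0% = full activity with enzyme and -100% = basal without enzyme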
Target sequence (P06280 whole entry, looked up): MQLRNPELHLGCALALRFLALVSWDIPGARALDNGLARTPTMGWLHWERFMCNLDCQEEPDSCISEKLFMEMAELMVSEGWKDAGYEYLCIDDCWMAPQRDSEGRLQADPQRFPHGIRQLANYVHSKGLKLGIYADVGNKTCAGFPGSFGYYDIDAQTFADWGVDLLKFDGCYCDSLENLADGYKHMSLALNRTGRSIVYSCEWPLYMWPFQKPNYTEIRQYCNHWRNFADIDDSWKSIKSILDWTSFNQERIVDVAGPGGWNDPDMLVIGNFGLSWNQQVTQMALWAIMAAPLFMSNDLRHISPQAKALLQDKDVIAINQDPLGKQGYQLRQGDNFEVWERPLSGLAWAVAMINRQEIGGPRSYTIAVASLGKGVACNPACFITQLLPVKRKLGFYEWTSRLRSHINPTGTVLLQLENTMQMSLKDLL
HTT ATP protect: qHTS Multiplex Assay to Identify Dual Action Probes in a Cell Model of Huntington: Cytoprotection (ATP) | PC12 HTT-Q103 induced, cytoprotection, ATP luminescence, 40 h | 230,000 compounds, 0.14% hits | Potency, µM (top dose mostly 56.4 µM), without a hit: cytoprotection (ATP increase), usual class: activators; note: potency is the fitted concentration of half-maximal effect; % of control where 0% means no effect; nearly all actives have a fitted effect of over 45% in size
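Compounds added alongside 100 nM tebufenozide, which induces toxic Q103 huntingtin exon 1-GFP in stable PC12 cells; surviving cells quantified by luminescent ATP measurement. Medium: phenol red-free DMEM, 5% equine and 5% calf serum.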
GLA spleen mod: qHTS Assay for Inhibitors and Activators of Human alpha-Galactosidase From Spleen Homogenate. Alpha-galactosidase A (Homo sapiens), P06280. human spleen homogenate, 4MU-alpha-Gal fluorescence, 40 min. Potency, µM (series often up to 80 µM), for inactives: at the highest dose activity change, negative = inhibition, most hits filed as inhibitors. 240,000 compounds, 0.008% hits. AID 2107, 2009;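 note: potency is the fitted concentration of half-maximal effect; 0% = enzyme with vehicle and -100% = no enzyme basal signal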
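Inhibition or activation of alpha-galactosidase in human spleen homogenate is scored by 4-MU fluorescence after 40 min at 37C, pH 5.0, with 1 mM substrate. AC50s come from concentration-response fitted to the Hill equation.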
HTT aggregate: qHTS Multiplex Assay to Identify Dual Action Probes in a Cell Model of Huntington: Aggregate Formation (GFP); PC12 HttQ103-GFP aggregates, Acumen cytometry, 40 h; Potency, µM (highest dose often 46.1 µM), inactives show at the top dose activity change, negative = inhibition, actives largely listed as inhibitors; 220,000 compounds, 1.1% hits; AID 1688, 2009; note: potency is the fitted concentration of half-maximal effect; % is set by controls: 0 for no effect and ±100 for the full control effect; nearly all actives have a fitted effect of over 60% in size
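PC12 cells stably carrying ecdysone-inducible HTT exon 1 Q103–GFP were induced with tebufenozide (100 nM final) and treated with library compounds in titration. GFP aggregates in lysates were counted by laser scanning cytometry.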
Starred values were filed as active, the others as inactive; ! = not confirmed by another sample; [ ] = another dose, or the depositor's remark. Calls come from the whole dose curve; as a rule, active = well fitted curve in the direction sought with a large enough effect; inconclusive = small, poorly fitted or top-dose-only effect, or another doubt; inactive = no such curve, though single readings can be large; an effect the other way counts as inactive or inconclusive.

How did O=C1C=CC(=O)C2=C1C1c3ccccc3C2c2ccccc21 do in these assays?
GLA inh pH 4.5: -8; HTT ATP protect: -125%; GLA spleen mod: 4%

How did Cc1ccc(S(=O)(=O)NC(=O)NC2CCCCC2)cc1 do in these assays?
HTT ATP protect: -21%; HTT aggregate: 20%

How did C=CCn1c(COc2ccccc2)nnc1SC(C)C(=O)N/N=C/c1cc(Cl)ccc1O (configuration not stated) do in these assays?
GLA inh pH 4.5: -1; HTT ATP protect: -41%; GLA spleen mod: 3%; HTT aggregate: 10µM*

Results for CCCC/C=C/[C@H](C)[C@@](C)(COC(=O)c1ccc(Br)cc1)Cc1ccccc1 ?
GLA spleen mod: -19%

Results for COc1ccc(COc2ccccc2C(N)=O)cc1F ?
GLA inh pH 4.5: -2; GLA spleen mod: -4%; HTT aggregate: 16µM*

What do the screens show for `CCC(=O)Nc1nc(-c2ccccc2)ns1`?
GLA inh pH 4.5: 3; HTT ATP protect: 0%[10 µM]; GLA spleen mod: 5%; HTT aggregate: inconclusive

What do the screens show for `CCC(C)Cn1c(C)nc2ccccc21` (configuration not stated)?
GLA inh pH 4.5: 1; HTT ATP protect: -31%; GLA spleen mod: -1%; HTT aggregate: 20µM*

What do the screens show for `O=C(O)C(NS(=O)(=O)c1cccc2cccnc12)c1ccccc1` (configuration not stated)?
HTT ATP protect: -2%

What do the screens show for `COC(=O)CSc1cc([N+](=O)[O-])ccc1NC(=O)OC`?
GLA inh pH 4.5: 5; HTT ATP protect: -22%; GLA spleen mod: 35µM*; HTT aggregate: -8%

Results for Cc1nc2ccccc2cc1OCc1ccccc1 ?
GLA inh pH 4.5: -3; HTT ATP protect: -23%; GLA spleen mod: -3%; HTT aggregate: 13µM*

What do the screens show for `COC(=O)C1=C[C@@H](C(=O)OC)C2C3=C(C(=O)[C@@]2(C)NC(=O)c2ccccc2)[C@H](C)[C@@H]2C(=O)N(C)C(=O)[C@@H]2[C@@H]3C1` (some centres not stated)?
GLA spleen mod: 6%

What do the screens show for `Cc1cccc(Nc2nc(-c3ccccc3)c(C(=O)Nc3cccnc3)s2)c1`?
GLA inh pH 4.5: -11; HTT ATP protect: 12%[10 µM]; GLA spleen mod: 3%; HTT aggregate: 6.3µM*

What do the screens show for `O=C(CSc1nc2ccccc2s1)Nc1nccs1`?
GLA inh pH 4.5: -18; HTT ATP protect: 3%; GLA spleen mod: -5%; HTT aggregate: 20µM*

How did O=C(NCc1ccc2c(c1)OCO2)C1CCCN(S(=O)(=O)c2cccnc2)C1 (configuration not stated) do in these assays?
GLA inh pH 4.5: 7; HTT ATP protect: 14%[10 µM]; GLA spleen mod: -5%; HTT aggregate: 32µM*

What do the screens show for `COC(=O)[C@@H](NC(=O)N1CCc2nc(COc3ccccc3)c3c(c2C1)CO[C@@H](C)C3)C(C)C`?
GLA inh pH 4.5: -10; HTT ATP protect: -21%[10 µM]; GLA spleen mod: 9%[17.5 µM]

What do the screens show for `O=S(=O)(c1cccc(C(F)(F)F)c1)N1CCC(c2cc(-c3cccc4ccccc34)n[nH]2)CC1`?
GLA inh pH 4.5: -1; HTT ATP protect: -74%; GLA spleen mod: -4%; HTT aggregate: 1µM*

Results for CC(=O)NC1=C(N(C)C2CCS(=O)(=O)C2)C(=O)c2ccccc2C1=O (configuration not stated) ?
GLA inh pH 4.5: 0; GLA spleen mod: 0%; HTT aggregate: 13µM*

Results for CN(c1ccccc1)S(=O)(=O)c1cccc(NC(=O)c2cc(=O)c3ccccc3o2)c1 ?
GLA inh pH 4.5: -4; HTT ATP protect: -123%; GLA spleen mod: -9%; HTT aggregate: 13µM*

What do the screens show for `CCCCCc1ccc(OCCCC[n+]2ccccc2)c(CCCCC)c1`?
GLA inh pH 4.5: 1; HTT ATP protect: -91%; GLA spleen mod: 0%; HTT aggregate: 11µM*

What do the screens show for `Cc1ccc(C(=O)C(c2ccccc2)N2Cc3ccccc3C2=N)cc1` (configuration not stated)?
GLA inh pH 4.5: -22; HTT ATP protect: 20%[10 µM]; GLA spleen mod: -9%; HTT aggregate: 16µM*

How did CCOC(=O)c1c(C)[nH]c(C)c1C(=O)CSc1nc2ccccc2c(=O)n1-c1ccc(Cl)cc1 do in these assays?
GLA inh pH 4.5: -17; GLA spleen mod: -1%; HTT aggregate: 20µM*

Results for Cc1ccc(NC2=C/C(=N/S(=O)(=O)c3cccs3)c3ccccc3C2=O)cc1C ?
GLA inh pH 4.5: 3; GLA spleen mod: 5%; HTT aggregate: inconclusive

What do the screens show for `O=C(COc1ccccc1)NNC1=NS(=O)(=O)c2ccccc21`?
GLA inh pH 4.5: 2; HTT ATP protect: -67%; GLA spleen mod: -2%; HTT aggregate: -4%

How did COc1ccc(C(=O)c2ccccc2)c(O)c1 do in these assays?
GLA inh pH 4.5: 6; HTT ATP protect: -34%[10 µM]; GLA spleen mod: -3%; HTT aggregate: 11µM*!

What do the screens show for `CC(C)n1c(-c2ccccc2F)n[nH]c1=S`?
GLA inh pH 4.5: inconclusive; HTT ATP protect: -15%; GLA spleen mod: 1%; HTT aggregate: 8%

What do the screens show for `N#CCCCS(=O)(=O)c1nc2ccccc2s1`?
GLA inh pH 4.5: -4; HTT ATP protect: inconclusive; GLA spleen mod: -4%

What do the screens show for `CC(NCC(O)COc1ccc(S(=O)(=O)N2CCOCC2)cc1)c1ccccc1` (configuration not stated)?
GLA inh pH 4.5: 3; HTT ATP protect: 2.2µM*; GLA spleen mod: -7%; HTT aggregate: -3%

Results for Cc1nc(-c2coc3c(O)c(O)ccc3c2=O)cs1 ?
GLA inh pH 4.5: -2; HTT ATP protect: -176%; GLA spleen mod: 8%

What do the screens show for `COc1ccc(CCN2C(=O)C3C4C=CC(C3C2=O)C2C(=O)N(CCc3ccc(OC)c(OC)c3)C(=O)C42)cc1OC` (configuration not stated)?
GLA inh pH 4.5: 8; HTT ATP protect: -57%[10 µM]; GLA spleen mod: 5%; HTT aggregate: 10µM*

Results for Cc1noc(C)c1-c1ccc2ncnc(NCc3cccc(C(F)(F)F)c3)c2c1 ?
GLA spleen mod: 0%

What do the screens show for `COc1ccc2cc3c(N)c(C(=O)N4CCCC4)sc3nc2c1`?
GLA inh pH 4.5: 0; HTT ATP protect: -4%; GLA spleen mod: 1%; HTT aggregate: -6%

What do the screens show for `COc1ccc(COC(=O)C2=C(C)NC(=O)NC2c2ccc(O)c(OC)c2)cc1` (configuration not stated)?
GLA inh pH 4.5: -2; HTT ATP protect: -6%[10 µM]; GLA spleen mod: 4%; HTT aggregate: inconclusive

How did Cc1nn(C)c(C)c1CN(C)S(=O)(=O)c1ccc(F)cc1 do in these assays?
GLA inh pH 4.5: -1; HTT ATP protect: -13%[1.9 µM]; GLA spleen mod: -2%; HTT aggregate: -30%

Screening results deposited in PubChem by National Center for Advancing Translational Sciences (NCATS).
